# Measurements from PubChem BioAssay.
# Calls of active or inactive are those of the source.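 How the source made its calls, unless noted: active means visually confirmed hit in the image check and inhibition above 20%; inconclusive means visually confirmed hit but inhibition not above 20%; inactive means no visual hit in the image check.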
# Test: inhibitors of TNFa-induced NFkB p65 translocation, primary screen, imaging, HUVEC, MLSMR starter and 10KST1 sets (AID 438;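 active means inhibition above 20% together with a positive visual image hit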;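 further: compound added about 3h40 before a 20 min TNFalpha stimulation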;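 on inhibition: signal is the nuclear over cytoplasmic p65 intensity ratio per well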)
# Details: HUVEC TNFa-induced p65 nuclear translocation; cell count: measured here: nuclei count (cytotoxicity indicator), at 2.08 µM; inhibition: at 2 µM, stronger effect = higher value, 0% TNFa-plus-vehicle, 100% no-TNFa wells
SMILES,inhibition,cell count
Cc1nc(NS(=O)(=O)c2ccccc2)sc1NC(=O)OCCN(C)C,-18.9% (inactive),362
Cn1c(=O)n(CCc2ccccc2)c(=O)c2c1ncn2Cc1ccccc1,-1.6% (inactive),505
CC(C)OC(=O)c1nn2c(C(F)(F)F)cc(-c3ccc(Br)o3)nc2c1Br,-4.9% (inactive),519
CCCc1nn(C)c2c1C(c1cccnc1)C(C#N)=C(N)O2 (stereo not given),-5.3% (inactive),521
Cc1ccccc1NC(=O)NCCc1nc2ccccc2[nH]1,1.8% (inactive),543
Nc1c(Br)cc2oc(-c3ccccc3)nc2c1Br,-3.4% (inactive),539
CCCc1[nH]nc2c1C(c1c(C)nn(-c3ccccc3)c1Cl)C(C#N)=C(N)O2 (stereo not given),-3.2% (inactive),673
COC(=O)c1c(NC(=O)c2nn(C)cc2Cl)sc2c1CCCC2,4.5% (inactive),650
Cc1cc(=O)oc(C)c1C(=O)Nc1cccc2nonc12,-0.5% (inactive),404
CC(C)c1nc(N2CCOCC2)c(C#N)c2c1CCC2,2.9% (inactive),533
CCOC(=O)c1c(C)n(C)c2ccc(OC)c(NC(=O)CN3CCN(Cc4ccccc4)CC3)c12,0.8% (inactive),291
CC(C)CC(NC(=O)OC(C)(C)C)C(=O)NCc1ccccc1 (stereo not given),-12.9% (inactive),626
O=c1[nH]nc2n1CCCCC2,-27.5% (inactive),530
Cc1ccc(N(CN2C(=O)NC(C)(C)C2=O)CN2C(=O)NC(C)(C)C2=O)cc1,5.9% (inactive),465
CC1CN(C2CCN(S(=O)(=O)c3ccc4ccccc4c3)CC2)CC(C)O1 (stereo not given),-19.4% (inactive),396
CC(C)(C)C1CCC2(CC1)C(C#N)=C(SCC(=O)Nc1ccccc1)NC(=O)C2C#N (stereo not given),-3.7% (inactive),390
CCOC(=O)c1cc2c(=O)n3cccc(C)c3nc2n(Cc2cccnc2)c1=N,3.3% (inactive),583
OC(CNCCCN1CCCCC1)COc1ccccc1 (stereo not given),-6.2% (inactive),630
Cc1ccc(-c2ccccc2NC(=O)C2C3C=CC(C3)C2C(=O)O)o1 (stereo not given),-2.2% (inactive),553
Cn1c(=O)c2c3c(sc2n2c(SCC(N)=O)nnc12)CC(C(C)(C)C)CC3 (stereo not given),-9.7% (inactive),508

SMILES,inhibition,cell count
CCOc1cccc(-c2nn3c(-c4ccccn4)nnc3s2)c1,-3.2% (inactive),649
Cn1c(=O)n(C)c2cc(C(=O)c3ccccc3)ccc21,-14.4% (inactive),534
CCC(=O)OC1=C2C(=Nc3c(c(=O)n(C)c(=O)n3C)C2c2ccccc2)c2ccccc21 (stereo not given),-2.9% (inactive),509
Cc1ccsc1C1NC(=O)c2c(sc3c2CCCC3)N1 (stereo not given),-31.7% (inactive),584
CCCCc1ccc(NC(=O)CSC2=C(C#N)C(c3ccco3)C3=C(CCCC3=O)N2)cc1 (stereo not given),-8% (inactive),384
CCCCNc1nc2c(c(=O)n(C)c(=O)n2C)n1Cc1cccc(OC)c1,-7.7% (inactive),452
Cc1c(CCC#N)c(N2CCCCC2)n2c(nc3ccccc32)c1C#N,-20.4% (inactive),547
CN(C)C/C(Cl)=C(\Cl)c1ccccc1,-0.1% (inactive),584
CC(C)Cc1nc(N2CCCCC2)c(C#N)c2c1CCC2,-0.1% (inactive),513
CCCCCc1nc2sc3c(c2c(=O)n1N)CCC3,-11.1% (inactive),632
CCOC(=O)Cn1c(SC)nc2sc3c(c2c1=O)CC(C)(C)OC3,-7.4% (inactive),655
Cc1ccc(SCc2nnc(N)s2)cc1,-16.4% (inactive),580
CC(C)Cc1nc(N2CCOCC2)c(C#N)c2c1CCC2,3.3% (inactive),488
CCOc1ccc(Cn2c(O)cc(=O)[nH]c2=O)cc1,1.9% (inactive),530
Cc1ccc(S(=O)(=O)NC(=O)NCc2ccc3c(c2)OCO3)cc1,-2.3% (inactive),396
CCCCn1c(-c2ccc(Cl)cc2)nc2c(=O)n(C)c(=O)[nH]c21,-18.9% (inactive),453
CCCCNC(=O)C(C#N)c1nc2ccccc2nc1N1CCN(Cc2ccc3c(c2)OCO3)CC1 (stereo not given),-0.5% (inactive),555
c1ccc(-c2nnc3sc(Cc4cccs4)nn23)cc1,-16% (inactive),602
CC(=O)C1=C(O)C(=O)N(c2cccc(C(=O)O)c2)C1c1ccc(F)cc1 (stereo not given),-13% (inactive),580
Cc1ccc(OCc2nnc(NC(=O)c3ccco3)s2)c(C)c1,-7.3% (inactive),438

# Test: inhibitors of E-selectin induction by TNFa, primary screen, imaging, HUVEC, immunofluorescence, MLSMR starter and 10KST1 sets (AID 487);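 on inhibition: signal is fraction of cell area covered by stained E-selectin grains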;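 on nuclei count: 100% = median nuclei count of all wells on the same plate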
# Details: HUVEC TNFalpha-induced E-selectin immunofluorescence imaging, at 2 µM; inhibition: stronger effect = higher value; nuclei count: measured here: cell number, toxicity
SMILES,inhibition,nuclei count [%]
Cc1nc(NS(=O)(=O)c2ccccc2)sc1NC(=O)OCCN(C)C,-107% (inactive),130
Cn1c(=O)n(CCc2ccccc2)c(=O)c2c1ncn2Cc1ccccc1,42.5% (inactive),115
CC(C)OC(=O)c1nn2c(C(F)(F)F)cc(-c3ccc(Br)o3)nc2c1Br,5.6% (inactive),127
CCCc1nn(C)c2c1C(c1cccnc1)C(C#N)=C(N)O2 (stereo not given),-50.3% (inactive),183
Cc1ccccc1NC(=O)NCCc1nc2ccccc2[nH]1,-92.3% (inactive),163
Nc1c(Br)cc2oc(-c3ccccc3)nc2c1Br,-23.5% (inactive),119
CCCc1[nH]nc2c1C(c1c(C)nn(-c3ccccc3)c1Cl)C(C#N)=C(N)O2 (stereo not given),-234% (inactive),148
COC(=O)c1c(NC(=O)c2nn(C)cc2Cl)sc2c1CCCC2,-19.9% (inactive),179
Cc1cc(=O)oc(C)c1C(=O)Nc1cccc2nonc12,-61.8% (inactive),132
CC(C)c1nc(N2CCOCC2)c(C#N)c2c1CCC2,-92.4% (inactive),140
CCOC(=O)c1c(C)n(C)c2ccc(OC)c(NC(=O)CN3CCN(Cc4ccccc4)CC3)c12,-14% (inactive),93.5
CC(C)CC(NC(=O)OC(C)(C)C)C(=O)NCc1ccccc1 (stereo not given),-28.9% (inactive),156
O=c1[nH]nc2n1CCCCC2,-139% (inactive),180
Cc1ccc(N(CN2C(=O)NC(C)(C)C2=O)CN2C(=O)NC(C)(C)C2=O)cc1,-355% (inactive),156
CC1CN(C2CCN(S(=O)(=O)c3ccc4ccccc4c3)CC2)CC(C)O1 (stereo not given),-273% (inactive),173
CC(C)(C)C1CCC2(CC1)C(C#N)=C(SCC(=O)Nc1ccccc1)NC(=O)C2C#N (stereo not given),-138% (inactive),85.7
CCOC(=O)c1cc2c(=O)n3cccc(C)c3nc2n(Cc2cccnc2)c1=N,-66.9% (inactive),157
OC(CNCCCN1CCCCC1)COc1ccccc1 (stereo not given),-169% (inactive),178
Cc1ccc(-c2ccccc2NC(=O)C2C3C=CC(C3)C2C(=O)O)o1 (stereo not given),-4.5% (inactive),154
Cn1c(=O)c2c3c(sc2n2c(SCC(N)=O)nnc12)CC(C(C)(C)C)CC3 (stereo not given),-30% (inactive),91.7

SMILES,inhibition,nuclei count [%]
CCOc1cccc(-c2nn3c(-c4ccccn4)nnc3s2)c1,-78% (inactive),150
Cn1c(=O)n(C)c2cc(C(=O)c3ccccc3)ccc21,24.3% (inactive),180
CCC(=O)OC1=C2C(=Nc3c(c(=O)n(C)c(=O)n3C)C2c2ccccc2)c2ccccc21 (stereo not given),-57.1% (inactive),75.2
Cc1ccsc1C1NC(=O)c2c(sc3c2CCCC3)N1 (stereo not given),-31.6% (inactive),166
CCCCc1ccc(NC(=O)CSC2=C(C#N)C(c3ccco3)C3=C(CCCC3=O)N2)cc1 (stereo not given),-114% (inactive),151
CCCCNc1nc2c(c(=O)n(C)c(=O)n2C)n1Cc1cccc(OC)c1,-133% (inactive),175
Cc1c(CCC#N)c(N2CCCCC2)n2c(nc3ccccc32)c1C#N,-116% (inactive),155
CN(C)C/C(Cl)=C(\Cl)c1ccccc1,-20.3% (inactive),159
CC(C)Cc1nc(N2CCCCC2)c(C#N)c2c1CCC2,-91.7% (inactive),135
CCCCCc1nc2sc3c(c2c(=O)n1N)CCC3,46.3% (inactive),166
CCOC(=O)Cn1c(SC)nc2sc3c(c2c1=O)CC(C)(C)OC3,1.5% (inactive),179
Cc1ccc(SCc2nnc(N)s2)cc1,29.9% (inactive),161
CC(C)Cc1nc(N2CCOCC2)c(C#N)c2c1CCC2,-87.5% (inactive),114
CCOc1ccc(Cn2c(O)cc(=O)[nH]c2=O)cc1,-97.4% (inactive),190
Cc1ccc(S(=O)(=O)NC(=O)NCc2ccc3c(c2)OCO3)cc1,-36.4% (inactive),91.6
CCCCn1c(-c2ccc(Cl)cc2)nc2c(=O)n(C)c(=O)[nH]c21,-400% (inactive),197
CCCCNC(=O)C(C#N)c1nc2ccccc2nc1N1CCN(Cc2ccc3c(c2)OCO3)CC1 (stereo not given),21.5% (inactive),145
c1ccc(-c2nnc3sc(Cc4cccs4)nn23)cc1,-149% (inactive),174
CC(=O)C1=C(O)C(=O)N(c2cccc(C(=O)O)c2)C1c1ccc(F)cc1 (stereo not given),-65.7% (inactive),160
Cc1ccc(OCc2nnc(NC(=O)c3ccco3)s2)c(C)c1,15.6% (inactive),106
